Compound activity: PubChem, several laboratories
Most compounds without a hit are left out; they make up all but 3.3% or so of the library.
MITF act = MITF TRPM1 promoter activation in melanoma cells; SK-MEL-5 TRPM1-promoter luciferase, 24 h; % of positive control, neutral wells = 0; activation, % at 12.5 µM; 300,000 compounds, 0.75% hits; AID 588334;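 active = mean activation of at least 80% with every replicate also reaching 80%; inconclusive = mean reaches 80% but some replicate falls short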
GAA850 FXN act = activators of GAA850 frataxin (FXN) promoter; HEK293 lucGAA850 FXN promoter luciferase reporter, 24 h; percent of 10 µM SAHA response; activation, % at 6 µM; 360,000 compounds, 0.56% hits; AID 540364;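 active = activation above the average of all compounds screened plus 3 SD, cutoff fixed separately per campaign, cut at about 7.5% in these data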
esBAF inh = SWI/SNF esBAF complex inhibition | mouse ES cells, Bmi1-luciferase knock-in reporter, 24 h; 100% = twice the neutral-well signal | reporter increase, % at 12.5 µM | 350,000 compounds, 2% hits; in the data active = activation above about 40%; inconclusive = no clear call, values can overlap the other calls;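 note: a rise in the Bmi1 reporter signal indicates esBAF inhibition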
Wnt act = Wnt/beta-catenin pathway activation | Wnt/beta-catenin reporter cell assay, activator, plate reader | 300,000 compounds, 1.2% hits | activation, % at 9.35 µM | AID 743398; in the data active = activation above about 30%, passing the limit was not always enough; inconclusive = no clear call, values can overlap the other calls
C2C12 statin = suppression of simvastatin myotoxicity; rescue of ATP level, % at 7.49 µM; AID 602340; C2C12 myotubes + simvastatin, ATP luminescence, 48 h; scaled: DMSO 0, geranylgeraniol control 100; 330,000 compounds, 0.78% hits;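 active = mean ATP rescue above about 67%, or every replicate alone reaching that limit, limit read from the data, passing the limit was not always enough; inconclusive = no clear call, values can overlap the other calls; inactive = mean under the limit and some replicate under it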;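 note: myotubes were challenged with 10 µM simvastatin during compound exposure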
Hits are given with their value; . = inactive; ? = inconclusive; / = not tested or not shown.

SMILES	MITF act	GAA850 FXN act	esBAF inh	Wnt act	C2C12 statin
CO[C@H]1CN(C)C(=O)c2ccc(NS(=O)(=O)c3ccccc3)cc2OC[C@@H](C)N(C(=O)NC(C)C)C[C@H]1C	/	/	.	/	.
O=C(NCc1ccccc1)c1c[nH]c2cc3c(cc2c1=O)OCCO3	.	.	51	.	.
CNC[C@@H]1Oc2cc(-c3ccccc3F)ccc2S(=O)(=O)N([C@@H](C)CO)C[C@@H]1C	/	/	.	/	.
FC(F)(F)c1ccccc1Cc1c(-c2ccc(Cl)cc2)nc2ccc(Br)cn12	/	/	42	.	.
CC(=O)c1cccc(NC(=S)NC(=O)c2ccccc2C)c1	.	.	/	.	/
CN1c2ccc(-c3ccccc3)cc2[C@H]2[C@H](CCN2C(=O)Cc2ccccc2)[C@@H]1CO	/	/	.	/	.
O=C(Nc1ccccc1)NC1(C(=O)NCCCN2CCOCC2)CCCCC1	.	.	.	.	102
O=C(Nc1ccc(Cl)cc1)N[C@H]1CC[C@@H](CCNC(=O)c2ccccc2F)O[C@@H]1CO	/	/	.	/	.
CC(=O)Nc1cc(-c2nn(C)c(=O)c3ccccc23)ccc1N1CCOCC1	.	.	.	.	106
CO[C@@H]1CN(C)C(=O)c2ccc(NC(=O)c3cnccn3)cc2OC[C@@H](C)NC[C@H]1C	/	/	.	/	.
Cc1ccc(-n2c(C)cc(C(=O)COC(=O)C3=NNC(=O)CC3)c2C)cc1	.	.	.	/	.
CCOc1c(OC(C)=O)ccc(/C=C/c2ccc3cccc(OC(C)=O)c3n2)c1[N+](=O)[O-]	.	.	66.4	.	.
O=C1/C(=C/Nc2cccc([N+](=O)[O-])c2)CCc2ccccc21	.	.	/	90	/
CCOC(=O)c1c(CSc2ccc(CC)cc2)oc2ccc(O)c(CN(C)C)c12	.	.	.	.	.
COc1ccc(C(=O)Nc2ccc3c(c2)OC[C@H](C)NC[C@H](C)[C@H](OC)CN(C)C3=O)cc1	/	/	.	/	.
O=C(C[C@H]1C[C@H]2c3cc(NC(=O)C4CCC4)ccc3O[C@H]2[C@@H](CO)O1)NCCN1CCCCC1	/	/	.	/	.
COc1c(CC=C(C)C)c(O)cc2oc(=O)c3c4ccc(O)cc4oc3c12	/	.	.	/	.
C=CCn1c(COc2ccccc2)nc2ccccc21	.	.	50	.	.
COCCN(CC(=O)Nc1cccc(C)c1C)C(=O)c1ccc2ccccc2n1	.	.	47	.	.
Cc1ccc(C)c(CSc2nnc(-c3cccnc3)o2)c1	.	.	.	/	.
COC(=O)[C@@H]1[C@@H](CO)[C@@H]2Cn3c(ccc(C4=CCCCC4)c3=O)[C@@H]2N1CC1CCCCC1	/	/	.	/	.
Nc1nnc(SCCCOc2ccc(F)cc2)s1	.	.	.	.	.
Cc1ccc(C(=O)Nc2nc3ccc(S(C)(=O)=O)cc3s2)s1	.	.	.	/	.
CC(C)c1ccc(/C=N/NC(=O)CCNC(=O)c2ccccc2)cc1	.	.	62	.	.
O=C(C#Cc1ccccc1)c1ccccc1	/	9.3	.	.	.
SMILES	MITF act	GAA850 FXN act	esBAF inh	Wnt act	C2C12 statin
COC(CN(C(=O)CCl)C(C(=O)NC1CCCCC1)c1ccc(Cl)cc1)OC (configuration not stated)	.	.	.	.	71
O=C([C@@H]1[C@@H](CO)[C@@H]2Cn3c(ccc(-c4ccccc4)c3=O)[C@@H]2N1CCC(F)(F)F)N1CCOCC1	/	/	.	/	.
COc1ccc(NC(=O)Nc2cccc3c2O[C@H](CN(C)S(=O)(=O)c2ccccc2)[C@@H](C)CN([C@@H](C)CO)C3=O)cc1	/	/	.	/	.
CC(=O)Nc1ccc(S(=O)(=O)Nc2nc3ccccc3nc2Sc2nncn2C)cc1	.	.	44	.	.
O=C1/C(=C/N(C(=O)c2ccco2)c2ccc(Br)cc2)Sc2ccccc21	.	.	48	/	.
O=C(O)c1ccc(N/N=C/c2ccc(-c3cc(Cl)ccc3Cl)o2)cc1	.	.	/	.	/
OC[C@@H]1[C@H](c2ccc(Br)cc2)[C@@H]2CN(Cc3cncnc3)CCCCN12	/	/	.	/	.
NC(=O)C1CCN(Cc2nc3cc(Cl)ccc3c(=O)[nH]2)CC1	.	.	.	/	102
O=C(O)Cc1sc(Nc2ccccc2)nc1-c1cccs1	.	.	/	35	/
COc1ccc(S(=O)(=O)NNC(=O)c2ccccc2-n2cccc2)cc1	.	.	.	.	112
CCC(=O)n1nc(-c2ccc(Cl)cc2)nc1SC	.	.	71	40	.
O=C(Cc1ccncc1)NCC[C@H]1CC[C@@H](NC(=O)C2CC2)[C@@H](CO)O1	/	/	.	/	.
C/C(=N\NC(=O)c1ccc(CN2CCOCC2)cc1)c1ccc(NC(=O)c2ccccc2)cc1	.	.	65.6	.	.
COc1ccc(/C(C)=N/Nc2cccc(C(=O)O)c2)cc1OC	.	.	53	.	.
Cc1ccc(O)c(CNc2ccccn2)c1	/	.	64	/	112
CO[C@H]1CN(C)C(=O)c2cc(NC(=O)Nc3ccc4c(c3)OCO4)ccc2OC[C@H](C)NC[C@@H]1C	/	/	55	/	.
Cc1cc(C(=O)Nc2cccnc2)no1	.	.	/	.	/
C[C@H](CO)N1C[C@H](C)[C@@H](CN(C)Cc2ccc(Cl)c(Cl)c2)OCCCC[C@H](C)Oc2ccc(NS(=O)(=O)c3ccc(F)cc3)cc2C1=O	/	/	.	/	/
C[C@@H]1CCCCO[C@H](CN(C)C(=O)Nc2ccc(F)cc2)[C@@H](C)CN([C@H](C)CO)C(=O)c2cc(NS(=O)(=O)c3cn(C)cn3)ccc2O1	/	/	.	/	/
O=C(Nc1sc2c(c1C(=O)O)CCC2)c1ccccc1	.	.	53	?	.
O=C(NC(=S)Nc1ccccc1)c1ccc(-c2ccccc2)cc1	.	.	62	.	.
CC(=O)N[C@H]1CC[C@H](CCNC(=O)Nc2ccc(C(F)(F)F)cc2)O[C@H]1CO	/	/	.	/	.
O=c1cc(-c2ccccc2)nc2n1Cc1ccccc1-2	.	.	.	/	.
O=C(Nc1nc2c(F)cc(F)cc2s1)C1CC1	/	.	49	.	.
CC(=O)N[C@@H]1CC[C@H](CCNC(=O)C2CC2)O[C@@H]1CO	/	/	.	/	.
CCn1cc(SCC(=O)N2CCOCC2)c2ccccc21	.	.	52	.	.
